# Measurements published in PubChem BioAssay (NCATS).
# Unmarked numbers belong to inactive results. Inconclusive results are not listed. Calls of active or inactive are those of the source. Unless noted, the call rests on the fitted dose curve; in most records, active means well fitted curve in either direction with a large enough effect (not every such curve was filed as active); inconclusive means small, poorly fitted or top-dose-only effect, or another doubt; inactive means flat fitted curve, though single readings scatter.
# Tests used:
# [1] = AP1 Signaling Pathway (AID 357); conditions: ME-180 AP-1-bla reporter, EGF-induced, beta-lactamase ratio, 5 h; at 17.2 µM (top of the series) unless noted;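 further: ME-180 reporter cells stimulated with EGF at its EC50 level; on the % scale 0 is the no-effect control and ±100 the full control effect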
# Method in brief: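 Cells are seeded overnight, exposed to compound titrations and an EC50 level of EGF for 5 hours at 37 °C, then loaded with CCF4 dye for 2.5 hours. Beta-lactamase activity under the AP-1 element is read as a blue/green ratio.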
# [2] = NFAT Signaling Pathway (AID 444); conditions: Jurkat NFAT-bla M1, carbachol, beta-lactamase ratio, 5 h; at 17.2 µM (top of the series) unless noted;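 further: carbachol stimulus at about its EC50 of 1 µM final; on the % scale 0 is the no-effect control and ±100 the full control effect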
# Method in brief: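 Read-out: CCF4 FRET ratio (460 nm/530 nm) after 1 h RT dye loading, used for %activity and AC50 from titration series. Cells: Jurkat NFAT-β-lactamase/M1 line, treated with compound plus 1 uM carbachol for 5 h, 37 °C.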
# [3] = Stat Signaling Pathway (AID 446); conditions: ME-180 SIE beta-lactamase reporter, IL-6 stimulated, 5 h; at 17.2 µM (top of the series) unless noted;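 further: ME-180 cervical cancer cells given 40 pM IL-6 alongside compound; SIE-controlled beta-lactamase reporter measured as 460/530 nm FRET emission ratio; on the % scale 0 is the no-effect control and ±100 the full control effect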
# Method in brief: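 Compound effects on IL-6-induced STAT reporter activity were measured in ME-180 cells. After overnight culture, cells were co-treated with 40 pM IL-6 for 5 hrs before beta-lactamase substrate loading at room temperature.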
# [4] = target: Glucocorticoid receptor (Homo sapiens) (UniProt P04150); experiment: GR-GFP Redistribution (AID 450;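 active means compounds whose dose series gives a full or clear partial fitted curve of increased nuclear translocation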; further: potency means the concentration at half of the fitted maximal effect)
# Glucocorticoid receptor (Homo sapiens), sequence (P04150 whole entry, looked up, the tested form may be a part): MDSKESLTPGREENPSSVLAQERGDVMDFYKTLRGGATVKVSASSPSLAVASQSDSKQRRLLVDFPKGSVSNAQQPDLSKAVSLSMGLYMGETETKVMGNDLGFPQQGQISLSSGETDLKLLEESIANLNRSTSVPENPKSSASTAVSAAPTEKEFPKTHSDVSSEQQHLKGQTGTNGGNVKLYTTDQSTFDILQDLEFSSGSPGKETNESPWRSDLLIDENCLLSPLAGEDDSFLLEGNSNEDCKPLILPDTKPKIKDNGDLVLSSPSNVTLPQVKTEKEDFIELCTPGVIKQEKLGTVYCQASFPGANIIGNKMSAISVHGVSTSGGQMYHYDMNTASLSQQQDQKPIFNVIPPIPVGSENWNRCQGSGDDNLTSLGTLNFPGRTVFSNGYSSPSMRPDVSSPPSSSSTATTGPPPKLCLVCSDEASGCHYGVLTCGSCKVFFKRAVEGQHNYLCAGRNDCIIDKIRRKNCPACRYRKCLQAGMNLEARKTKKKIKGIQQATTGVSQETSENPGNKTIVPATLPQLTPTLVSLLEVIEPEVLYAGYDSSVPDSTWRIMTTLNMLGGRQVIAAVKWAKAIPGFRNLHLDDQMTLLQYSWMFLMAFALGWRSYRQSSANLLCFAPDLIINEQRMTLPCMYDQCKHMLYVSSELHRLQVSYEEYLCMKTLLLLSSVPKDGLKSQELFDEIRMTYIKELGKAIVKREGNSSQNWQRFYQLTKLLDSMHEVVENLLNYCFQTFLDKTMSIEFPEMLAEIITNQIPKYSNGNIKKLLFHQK
# [5] = qHTS Assay for Identification of Small Molecule Agonists for Hypoxia Response Element Signaling Pathway (AID 914; active means well fitted activation curve with a large enough effect in the signal ratio, with a control signal flat, not every such curve was filed as active; the % refers to the signal ratio; further: potency means the concentration at half of the fitted maximal effect; on activation: % of control where 0% means no effect); conditions: ME-180 (cervical carcinoma) HRE-bla reporter, beta-lactamase ratio, CoCl2, 17 h; activation: active compounds read high
# Method in brief: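 Cells were plated overnight, pin-dosed with compound in a titration series, co-stimulated with EC50 CoCl2 and incubated 17 hours at 37 degrees Celsius. CCF4 substrate was then loaded, and AC50 values came from the 460nm/530nm ratio.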
# [6] = target: Glucocorticoid receptor (Homo sapiens) (UniProt P04150); experiment: qHTS assay for small molecule agonists of glucocorticoid receptor signaling (AID 588532; active means well fitted curve in the direction sought with a large enough effect in the signal ratio, with a control signal flat; the % refers to the signal ratio;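 further: 100% = dexamethasone at 0.1 µM and 0% = DMSO only wells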); conditions: HeLa MMTV-bla, beta-lactamase ratio, agonist, 18 h; active compounds read high; percent of dexamethasone control, DMSO zero
# Method in brief: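 Using MMTV-bla HeLa cells in medium with 1% stripped FBS and 25 mM HEPES, compounds were titrated and incubated overnight-length (18 h). Beta-lactamase cleavage of CCF4 was quantified by dual-emission fluorescence.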
# [7] = target: Glucocorticoid receptor (Homo sapiens) (UniProt P04150); experiment: qHTS assay for small molecule antagonists of glucocorticoid receptor signaling (AID 588533; active means well fitted inhibition curve with a large enough effect in the signal ratio, with a control signal flat, not every such curve was filed as active; the % refers to the signal ratio;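 further: cells stimulated with 2 nM dexamethasone as agonist; on the % scale 0 is the no-effect control and ±100 the full control effect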)
# Method in brief: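 Antagonist-mode qHTS: compound titrations added to GRE-bla HeLa cells, then dexamethasone 2 nM final; 18 h, 37 C. CCF4 FRET fluorescence normalized to dexamethasone and DMSO; IC50 from Hill fit.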
# [8] = target: Peroxisome proliferator-activated receptor gamma (Homo sapiens) (UniProt P37231); experiment: qHTS assay for small molecule antagonists of peroxisome proliferator-activated receptor gamma signaling (AID 588537; active means well fitted inhibition curve with a large enough effect in the signal ratio, with a control signal flat, not every such curve was filed as active; the % refers to the signal ratio;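 further: reporter cells co-stimulated with 50 nM rosiglitazone agonist during compound treatment; % of control where 0% means no effect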)
# Peroxisome proliferator-activated receptor gamma (Homo sapiens), sequence (P37231 whole entry, looked up): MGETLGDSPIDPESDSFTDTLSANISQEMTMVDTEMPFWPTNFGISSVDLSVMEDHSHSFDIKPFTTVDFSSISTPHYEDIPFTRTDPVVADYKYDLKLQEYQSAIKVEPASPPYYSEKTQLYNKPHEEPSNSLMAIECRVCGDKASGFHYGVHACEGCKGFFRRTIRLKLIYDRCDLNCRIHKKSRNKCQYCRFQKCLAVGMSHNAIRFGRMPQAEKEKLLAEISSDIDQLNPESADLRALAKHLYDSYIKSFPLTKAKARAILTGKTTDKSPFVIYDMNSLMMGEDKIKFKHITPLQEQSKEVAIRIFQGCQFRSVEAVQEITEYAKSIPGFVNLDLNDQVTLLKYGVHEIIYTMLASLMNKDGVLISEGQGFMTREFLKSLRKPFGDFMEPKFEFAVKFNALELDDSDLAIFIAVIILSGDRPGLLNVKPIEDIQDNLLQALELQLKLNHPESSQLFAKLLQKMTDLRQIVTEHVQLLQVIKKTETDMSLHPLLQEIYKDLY
# Method in brief: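 Antagonist-mode β-lactamase reporter screen run as a titration series. HEK293 PPARγ-UAS-bla cells are stimulated with rosiglitazone (50 nM final) for 16 h, then CCF4 is read at 460/530 nm. Data are scaled between DMSO and rosiglitazone and fitted to the Hill equation.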
# [9] = qHTS assay for small molecule agonists of the antioxidant response element (ARE) signaling pathway (AID 651741; active means well fitted activation curve with a large enough effect in the signal ratio; the % refers to the signal ratio; further: potency means the concentration at half of the fitted maximal effect)
# Method in brief: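 Beta-lactamase reporter under ARE control in HepG2 cells, 2,000 per well, was induced by 16 h compound treatment at 37 C. Read-out was fluorescence from LiveBLAzer B/G FRET substrate after 2 h at room temperature.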
# [10] = target: Peroxisome proliferator-activated receptor alpha (Homo sapiens) (UniProt Q07869); experiment: qHTS assay for small molecule agonists of the peroxisome proliferator-activated receptor alpha (PPARalpha) signaling pathway (AID 651778; active means well fitted curve in the direction sought with a large enough effect; an effect the other way counts as inactive or inconclusive; further: % of control where 0% means no effect); conditions: PathHunter PPARalpha complementation, chemiluminescence, 6 h; max response: active compounds read high
# Peroxisome proliferator-activated receptor alpha (Homo sapiens), sequence (Q07869 whole entry, looked up): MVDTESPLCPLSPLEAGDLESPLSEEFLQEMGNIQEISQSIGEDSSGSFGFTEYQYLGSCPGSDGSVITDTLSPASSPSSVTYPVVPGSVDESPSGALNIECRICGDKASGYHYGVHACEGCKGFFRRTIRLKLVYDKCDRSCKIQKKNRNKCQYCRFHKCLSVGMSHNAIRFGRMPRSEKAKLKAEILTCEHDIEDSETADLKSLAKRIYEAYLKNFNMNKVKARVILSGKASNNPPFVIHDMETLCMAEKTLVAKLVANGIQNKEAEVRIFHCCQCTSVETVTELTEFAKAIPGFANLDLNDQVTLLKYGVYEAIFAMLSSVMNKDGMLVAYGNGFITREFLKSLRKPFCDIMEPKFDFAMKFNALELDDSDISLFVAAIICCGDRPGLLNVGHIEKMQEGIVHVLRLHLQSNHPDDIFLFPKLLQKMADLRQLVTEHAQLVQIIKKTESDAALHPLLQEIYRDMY
# Method in brief: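 Chemiluminescence from complemented enzyme reported PPARalpha activation in cells after 6 hr of compound treatment at 37 C. The detection reagent was incubated for 60 min at room temperature, and compounds were scored as agonists.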
# [11] = qHTS assay for cell viability of HEK293 cells (AID 743288; active means well fitted curve in the direction sought with a large enough effect; an effect the other way counts as inactive or inconclusive; further: on the % scale 0 is the no-effect control and ±100 the full control effect; nearly all actives have a fitted effect of over 50% in size); conditions: ATP luminescence (CellTiter-Glo), 18 h; max response: active compounds read low
# Method in brief: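 ATP luminescence (CellTiter-Glo) reports metabolically competent cell number after parental HEK293 cells, 2,000/well, were treated with DMSO-dissolved compounds for 18 h at 37 C; reagent incubation 30 min, room temperature.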
# [12] = qHTS assay for cell viability of the p53RE-bla HCT-116 cell line (AID 743292; active means well fitted curve in the direction sought with a large enough effect; an effect the other way counts as inactive or inconclusive; further: on the % scale 0 is the no-effect control and ±100 the full control effect; nearly all actives have a fitted effect of over 55% in size)
# Method in brief: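 Quantitative high-throughput format: compounds in DMSO were pinned onto p53RE-bla HCT-116 cells (4,000/well) and incubated 16 h at 37 C. Total intracellular ATP, read by CellTiter-Glo luminescence, reflects viable cell number.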
# [13] = target: Nuclear receptor subfamily 1 group I member 2 (Rattus norvegicus) (UniProt Q9R1A7); experiment: qHTS assay for small molecule activators of the rat pregnane X receptor (rPXR) signaling pathway (AID 651751; call rule not given here; further: 0% is about no effect); conditions: rPXR reporter cells, luciferase (One-Glo), 24 h
# Nuclear receptor subfamily 1 group I member 2 (Rattus norvegicus), sequence (Q9R1A7 whole entry, looked up): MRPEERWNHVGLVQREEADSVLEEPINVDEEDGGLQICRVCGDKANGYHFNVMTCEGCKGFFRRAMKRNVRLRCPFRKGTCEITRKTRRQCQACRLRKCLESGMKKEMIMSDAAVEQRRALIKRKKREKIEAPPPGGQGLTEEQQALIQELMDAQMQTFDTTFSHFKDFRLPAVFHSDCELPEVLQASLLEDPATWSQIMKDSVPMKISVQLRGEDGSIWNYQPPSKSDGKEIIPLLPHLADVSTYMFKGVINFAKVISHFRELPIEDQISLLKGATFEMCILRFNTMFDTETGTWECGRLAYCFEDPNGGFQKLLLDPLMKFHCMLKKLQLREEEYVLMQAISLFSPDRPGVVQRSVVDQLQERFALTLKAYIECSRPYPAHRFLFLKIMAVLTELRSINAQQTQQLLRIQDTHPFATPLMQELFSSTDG
# [14] = target: Mitogen-activated protein kinase 10 (Mus musculus) (UniProt Q61831); experiment: JNK3 AlphaScreen Assay (AID 530)
# Method in brief: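 qHTS titrations with 15 min compound pre-incubation before adding ATP (10 uM final). Read-out: AlphaScreen of Ser73-phosphorylated biotin-GST-cJun using HepG2 lysate JNK3 activated by IL-1β and TNFα.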
# [15] = target: 3',5'-cyclic-AMP phosphodiesterase 4B (Homo sapiens) (UniProt Q07343); experiment: qHTS Assay for Inhibitors of PDE-IV (AID 607; active means well fitted activation curve with a large enough effect in the main read-out, with a control signal flat, not every such curve was filed as active; further: % of control where 0% means no effect)
# 3',5'-cyclic-AMP phosphodiesterase 4B (Homo sapiens), sequence (Q07343 whole entry, looked up): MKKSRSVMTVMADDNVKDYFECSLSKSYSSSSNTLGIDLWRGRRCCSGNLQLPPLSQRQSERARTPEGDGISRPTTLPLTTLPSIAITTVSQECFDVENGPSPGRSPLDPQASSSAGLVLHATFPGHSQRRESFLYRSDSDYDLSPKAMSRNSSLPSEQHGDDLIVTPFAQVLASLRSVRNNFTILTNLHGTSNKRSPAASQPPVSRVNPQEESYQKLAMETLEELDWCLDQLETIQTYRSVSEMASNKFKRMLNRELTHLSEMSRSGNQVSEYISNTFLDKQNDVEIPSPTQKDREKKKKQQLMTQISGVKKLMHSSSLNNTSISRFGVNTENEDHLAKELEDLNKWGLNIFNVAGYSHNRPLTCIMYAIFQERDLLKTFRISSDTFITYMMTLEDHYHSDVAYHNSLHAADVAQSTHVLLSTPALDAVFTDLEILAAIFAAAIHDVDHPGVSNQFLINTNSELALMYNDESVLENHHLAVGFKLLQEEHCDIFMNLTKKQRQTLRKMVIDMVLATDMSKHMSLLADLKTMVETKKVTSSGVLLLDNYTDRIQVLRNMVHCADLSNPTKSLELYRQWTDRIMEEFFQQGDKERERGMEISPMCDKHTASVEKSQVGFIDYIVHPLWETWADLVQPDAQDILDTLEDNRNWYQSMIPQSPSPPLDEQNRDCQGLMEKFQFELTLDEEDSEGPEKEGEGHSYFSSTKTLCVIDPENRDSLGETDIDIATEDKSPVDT
# Method in brief: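 ACTOne HEK293 cells carry a modified cAMP-gated CNG channel and express endogenous PDE4; plated 1000 cells/well, compounds up to 22.9 uM final. Membrane-potential dye fluorescence (ex 535/em 590) was read; parental cells received 10 uM forskolin + 100 uM RO 20-1724.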
# [16] = target: Glucocorticoid receptor (Homo sapiens) (UniProt P04150); experiment: GR-EFC Redistribution (AID 451; calls by dose curve; further: potency means the concentration at half of the fitted maximal effect); conditions: CHO-K1 GR-EFC translocation, beta-gal luminescence, 2 h
# Method in brief: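 Translocation of GR-ED fusion to nuclear EA restores b-gal, read by luminescence after 1 h room-temperature detection. Engineered CHO-K1 biosensor cells, 1,000/well, exposed 2 h at 37 C to titrations up to 46 uM final.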
# [17] = target: Cytochrome P450 3A4 (Homo sapiens) (UniProt P08684); experiment: qHTS Assay for Activators of Cytochrome P450 3A4 (AID 885; active means well fitted curve in the direction sought with a large enough effect; an effect the other way counts as inactive or inconclusive; further: nearly all actives have a fitted effect of over 65% in size)
# Cytochrome P450 3A4 (Homo sapiens), sequence (P08684 whole entry, looked up): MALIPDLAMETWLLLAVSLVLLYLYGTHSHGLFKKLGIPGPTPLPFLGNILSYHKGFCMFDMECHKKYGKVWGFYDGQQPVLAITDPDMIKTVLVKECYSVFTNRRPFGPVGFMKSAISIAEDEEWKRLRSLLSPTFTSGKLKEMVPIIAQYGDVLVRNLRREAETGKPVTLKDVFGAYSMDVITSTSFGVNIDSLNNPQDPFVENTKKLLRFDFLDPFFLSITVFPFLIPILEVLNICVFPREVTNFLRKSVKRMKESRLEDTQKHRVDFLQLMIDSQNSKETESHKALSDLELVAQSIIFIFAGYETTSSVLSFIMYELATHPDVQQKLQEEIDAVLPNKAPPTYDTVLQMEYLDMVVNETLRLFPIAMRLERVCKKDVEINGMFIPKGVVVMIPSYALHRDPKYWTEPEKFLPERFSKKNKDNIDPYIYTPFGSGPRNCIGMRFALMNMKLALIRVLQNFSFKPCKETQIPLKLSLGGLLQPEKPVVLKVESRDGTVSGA
# Method in brief: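 CYP3A4 activity: Luciferin-PPXE O-dealkylation, 25uM substrate, 200mM KPO4, RT throughout. Read-out is luciferase luminescence; higher values reflect activation.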
structure (smiles),measurement,setting,value
CCOc1ccc(-c2nnc3sc(-c4ccccc4OC)nn23)cc1,"activity change, negative = inhibition",[1],18%
same,"activity change, negative = inhibition",[2],-19.8%
same,"activity, negative = inhibition",[3],5.75%
same,Potency,[4],> 20.6 µM
same,activation,[5],-10.9%
O=c1oc2cc(O)ccc2c2oc3cc(O)ccc3c12,"activity change, negative = inhibition",[1],5.61%
same,"activity change, negative = inhibition",[2],3.33%
same,"activity, negative = inhibition",[3],-5.07%
same,Potency,[4],> 20.6 µM
same,activation,[6],-5.79%
same,Potency,[7],inactive
same,Potency,[8],inactive
same,Potency,[9],54.5 µM (active)
same,max response,[10],-1.88%
same,max response,[11],-9.05%
same,Potency,[12],inactive
same,max response,[13],3.73%
COC(=O)C1=C(N)Oc2cc(C)oc(=O)c2C1c1ccncc1 (stereo unspecified),"activity change, negative = inhibition",[1],-9.84%
same,"activity change, negative = inhibition",[2],4.62%
same,"activity, negative = inhibition",[3],0.284%
same,Potency,[4],> 20.6 µM
same,activation,[5],12.2%
CC(=O)CCn1c(=O)n(CCC(C)=O)c(=O)n(CCC(C)=O)c1=O,"activity change, negative = inhibition",[1],5.12%
same,"activity change, negative = inhibition",[2],6.61%
same,"activity, negative = inhibition",[3],-1.84%
same,Potency,[4],> 20.6 µM
same,activation,[5],11.1%
COc1cc(C)cc2c(-c3c(O)cc(O)c4c3C[C@H](C)N[C@@H]4C)cc(-c3cc(-c4c(O)cc(O)c5c4C[C@H](C)N[C@@H]5C)c4cc(C)cc(OC)c4c3O)c(O)c12,"activity change, negative = inhibition",[1],6.28% [at 7.69 µM]
same,"activity change, negative = inhibition",[2],9.14% [at 7.69 µM]
same,"activity, negative = inhibition",[3],5.82% [at 7.69 µM]
same,Potency,[4],> 46 µM
same,"activity change, negative = inhibition",[14],-9.73% [at 11.4 µM]
same,Potency,[15],inactive
O=C(NC1CCS(=O)(=O)C1)c1c(NC(=O)C2COc3ccccc3O2)sc2c1CCCC2 (stereo unspecified),"activity change, negative = inhibition",[1],-20.8%
same,"activity change, negative = inhibition",[2],-18.5%
same,"activity, negative = inhibition",[3],-9.79%
same,Potency,[4],> 20.6 µM
same,Potency,[5],5.01 µM (active)
O=C(C[N+]12CN3CN(CN(C3)C1)C2)c1ccc(-c2ccccc2)cc1,"activity change, negative = inhibition",[1],8.23% [at 7.69 µM]
same,"activity change, negative = inhibition",[2],-2.51% [at 7.69 µM]
same,"activity, negative = inhibition",[3],0.439% [at 7.69 µM]
same,Potency,[4],> 46 µM
same,Potency,[16],> 9.22 µM
same,"activity change, negative = inhibition",[14],-2.86% [at 11.4 µM]
same,Potency,[15],inactive
same,"activity change, positive = activation",[17],-51.5% [at 11.4 µM]
COC(=O)C(NC(C)=O)(Nc1nc2c(s1)CCCC2)C(F)(F)F (stereo unspecified),"activity change, negative = inhibition",[1],1.18%
same,"activity change, negative = inhibition",[2],-2.64%
same,"activity, negative = inhibition",[3],-8.22%
same,Potency,[4],> 20.6 µM
same,activation,[5],-17%
